Source: PubChem (National Center for Advancing Translational Sciences (NCATS))
Compounds with a hit are over-represented: about 19% of the library has one in this group of screens.
DT40 TDP1 CPT: growth inhibition of DT40 Tdp1-/-;hTDP1 cells with camptothecin (screen for TDP1 inhibitors); chicken DT40 Tdp1-/-;hTDP1 cells + 20 nM CPT, ATP luminescence, 48 h; Potency, µM (highest dose often 46.2 µM), without a hit: at the highest dose activity change, negative = growth inhibition, actives largely listed as inhibitors; actives 12% (n = 420,000); AID 686979; note: potency is the fitted concentration of half-maximal effect; % is set by controls: 0 for no effect and ±100 for the full control effect; nearly all actives have a fitted effect of over 55% in size
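Chicken DT40 Tdp1-/- cells complemented with human TDP1, 400 cells/well, exposed to compounds plus 20 nM camptothecin for at least 48 h at 37 C; viability read as ATP content by CellTiter-Glo luminescence.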
SW480 rereplic: induces DNA re-replication in SW480 colon adenocarcinoma cells; SW480 DNA re-replication, Hoechst DNA content imaging, 48 h; actives 1.8% (n = 340,000); AID 624297; Potency, µM (titrated, usually from 46.1 µM), inactives show at the highest dose re-replication activation, usual class: activators; note: potency is the fitted concentration of half-maximal effect; % of control where 0% means no effect; nearly all actives have a fitted effect of over 55% in size
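Image-based DNA-content assay: after two days of treatment, nuclei were labelled with the DNA dye Hoechst and imaged, and hits were compounds raising the count of nuclei showing high fluorescence intensity.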
IL-1B inflam inh: inflammasome signaling inhibition, IL-1 beta readout; THP-1 LPS/ATP IL-1B secretion, AlphaLISA, 16 h; hits give low values; actives 4.7% (n = 360,000); activity change, % at 57.5 µM; in the data active = activity change below about -50%; inconclusive = mostly about -30% to -49%; note: % is set by controls: 0 for no effect and ±100 for the full control effect
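Secreted IL-1B measured by AlphaLISA bead assay after 16 h compound exposure of THP-1 cells; compounds (final up to 57.5 uM) added 1 h before LPS (250 ng/mL) and ATP (1.25 mM) stimulation; lower signal means less secretion.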
DT40 TDP1 no CPT: qHTS for Inhibitors of human tyrosyl-DNA phosphodiesterase 1 (TDP1): qHTS in cells in absence of CPT; actives 15% (n = 420,000); AID 686978, 2013; DT40 Tdp1-/- hTDP1 cells, no CPT, ATP luminescence, 48 h; Potency, µM (series often up to 46.2 µM), for the others: at the highest dose activity change, negative = growth inhibition, hits mostly inhibitors; note: potency is the fitted concentration of half-maximal effect; % is set by controls: 0 for no effect and ±100 for the full control effect; nearly all actives have a fitted effect of over 55% in size
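Camptothecin absent (DMSO only). Human TDP1-complemented DT40 knockout cells, 400 cells/well, 37 °C for minimum 48 hr; ATP measured via CellTiter-Glo, 30 min dark incubation, luminescence.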
MCF10A rerep: DNA re-replication induction in MCF 10a cells | MCF 10A DNA re-replication, Hoechst nuclear intensity, 48 h | Potency, µM (titrated, usually from 46.1 µM), inactives show at the top dose activity, positive = re-replication, usual class: activators | actives 2.9% (n = 350,000) | AID 624296; note: potency is the fitted concentration of half-maximal effect; % of control where 0% means no effect; nearly all actives have a fitted effect of over 50% in size
Chronic BCR inh: chronic active BCR signaling inhibition. ABC-DLBCL IkBa-CBG/CBR reporter, luminescence ratio, 4 h. Potency, µM (highest dose often 46.1 µM), inactives show top-dose activity change, negative = inhibition, usual class: inhibitors. actives 0.05% (n = 340,000); active = well fitted inhibition curve with a large enough effect in the signal ratio, with a control signal flat, not every such curve was filed as active; inconclusive = small, poorly fitted or top-dose-only effect, or effect the other way, or a change in a side signal; the % refers to the signal ratio;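 note: potency is the fitted concentration of half-maximal effect; plate controls were basal doxycycline-induced cells for no effect and cells given 10 µM MG132 for full effect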
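Doxycycline induced both beetle luciferases in TMD8 lymphoma cells; IKK-driven degradation limits the IkappaBalpha-fused green signal, while red luminescence normalises for cell number and nonspecific effects. Compounds tested up to 46 uM, 4 hrs.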
* hit, by the source's call; ? = inconclusive; . = no result shown; [ ] = another dose, or the depositor's remark. Unless noted, calls come from the whole dose curve; as a rule, active = well fitted curve in the direction sought with a large enough effect; inconclusive = small, poorly fitted or top-dose-only effect, or another doubt; inactive = no such curve, though single readings can be large; an effect the other way counts as inactive or inconclusive.

SMILES	DT40 TDP1 CPT	SW480 rereplic	IL-1B inflam inh	DT40 TDP1 no CPT	MCF10A rerep	Chronic BCR inh
COc1cc(CN2CCN(c3cccc(C)c3C)CC2)cc(Br)c1O	13µM*	?	?	20.6µM*	?	1.9%
COc1ccc(C(C(=O)NCCC(C)C)N(CCO)C(=O)c2snc(C(N)=O)c2N)cc1 (centres undefined)	-13.9%	35.7%	-21.8	-3.7%	26.0%	?
CC1=C(C(=O)N2CCCCCC2)CC(CC(=O)NCCCN(C)C)C(=O)N1Cc1ccc(F)cc1 (centres undefined)	-21.0%	.	22.6	-0.9%	.	.
CCN(c1ccc(OC)cc1)S(=O)(=O)c1ccc2c(c1)CC(C)N2C(=O)C1CC1 (centres undefined)	20.6µM*	-14.9%	?	18.4µM*	1.2%	10.8%
O=c1[nH]c(SCc2nc3c(cnn3-c3ccccc3)c(=O)[nH]2)nc2ccccc12	?	0.0%	4.9	20.6µM*	?	?
C#CCNC(=O)C1=C[C@@H](c2ccc(C(F)(F)F)cc2)[C@H](CCCO)[C@@H](OCC)O1	23.1µM*	-23.5%	19.0	?	-7.1%	-18.3%
Cc1cccc(OCC(=O)NCC(c2cccs2)N2CCOCC2)c1 (centres undefined)	4.8%	1.6%	-0.8	-19.4%	8.7%	-3.7%
COc1cccc(Cn2c(=O)c(-c3cn(C)c4ccccc34)nc3cnc(N4CCNCC4)nc32)c1	7.31µM*	.	.	20.6µM*	.	.
Cc1ccc(S(=O)ONc2cccc(NOS(=O)c3ccc(C)cc3)c2)cc1 (centres undefined)	?	.	-18.6	?	.	.
Cc1ccccc1/C=N/Nc1ncnc2nc[nH]c12	-15.9%	18.4µM*	29.1	-9.1%	-0.1%	?
O=C(c1ccoc1)N1CCCC(N2CCN(c3cccc(Cl)c3)CC2)C1 (centres undefined)	?	-4.9%	7.7	-26.1%	14.8%	8.4%
CC(=O)Nc1cc(-c2ccc(C(=O)N3CCOCC3)cc2)cn2c(-c3ccc(F)c(Cl)c3)cnc12	23.1µM*	.	?	16.4µM*	.	.
COc1ccc(CNC(=O)c2ccc(-n3ccnc3)c3ccoc23)cc1OC	18.4µM*	.	-15.7	?	.	.
COc1ccc(C(=O)Nc2ccc(C(=O)c3ccccc3)cc2)cc1	-3.0%	-60.3%	31.6	-22.3%	25.3%	.
O=C(Nc1cccc(F)c1)N1CCCC2(CCNCC2)C1	-22.8%	.	.	?	.	.
O=C(Cn1cc2c(n1)CCCCC2)Nc1ccccc1Br	-20.4%	-29.1%	-13.8	-18.6%	?	6.5%
CCCN(S(=O)(=O)c1ccccc1F)S(=O)(=O)c1ccccc1Br	?	?	1.5	?	20.6µM*	7.4%
CN1CCN(C(=O)c2cnn(-c3cccc(Cl)c3)c2C2CCN(C(=O)OC(C)(C)C)CC2)CC1	-1.4%	.	.	-21.9%	.	.
COc1ccccc1/C=N/NC(=O)c1ccc(-c2ccccc2)cc1	20.6µM*	6.3%	26.6	?	18.4µM*	?
O=C(Nc1ccccc1NS(=O)(=O)c1ccc(F)cc1)C1CCC1	?	3.8%[1.84 µM]	39.9	?	5.6%	-1.9%
O=C1[C@H]2[C@@H](c3ccccc3)N[C@]3(CCCN(CC4CCCCC4)C3=O)[C@H]2C(=O)N1Cc1ccccc1	?	.	-18.9	?	.	.
CCNC(=S)Nc1ccc(Cl)c(C(F)(F)F)c1	-94.7%	?	4.4	23.1µM*	?	8.4%
CN1CCC(C2(O)c3ccccc3CSc3sccc32)CC1 (centres undefined)	-17.5%	-4.4%	-10.1	-8.2%	2.3%	?
O=C(/C=C/c1ccccc1Cl)N(c1ccccn1)C1CCCCC1	?	-3.1%	0.0	16.4µM*	-6.8%	2.4%
CCC(=O)Nc1ccc(F)c(Cl)c1	-3.7%	1.0%[9.22 µM]	7.4	-5.9%	9.3%	9.9%
SMILES	DT40 TDP1 CPT	SW480 rereplic	IL-1B inflam inh	DT40 TDP1 no CPT	MCF10A rerep	Chronic BCR inh
Cc1ccc(-n2ncc(C(=O)Nc3cc(Cl)cc(Cl)c3)c2C2CCNCC2)cc1C	?	4.61µM*	-19.0	?	?	?
O=C1NC2(Nc3ccccc31)C(=O)Nc1ccccc12 (centres undefined)	-25.0%	7.9%	-1.3	?	?	-2.3%
CC(C)(C)n1nnnc1C(c1cccs1)N(Cc1ccccc1)Cc1ccco1 (centres undefined)	?	2.2%[9.22 µM]	-20.0	16.4µM*	?	-0.6%
COc1ccc(CCN2CCC(CNC(=O)c3cnn(-c4ccccc4)c3C3CCN(C(=O)OC(C)(C)C)CC3)CC2)cc1	11.6µM*	.	.	8.2µM*	.	.
COc1ccc(Nc2c3ccccc3nc3ccccc23)cc1	?	23.1µM*	-98.0*	?	-2.4%	7.2%
CCc1nc2ccc(C(=O)NCCc3ccc(OC)cc3OC)cc2nc1CC	25.9µM*	.	.	18.4µM*	.	-4.1%
NCCNc1ccc(C(=O)N2c3ccccc3Sc3ccccc32)cc1[N+](=O)[O-]	18.4µM*	?	-92.2*	18.4µM*	?	-9.9%
COc1ccc(OC)c(NC(=O)C2CCCN(S(C)(=O)=O)C2)c1 (centres undefined)	-12.3%	-4.9%	3.7	11.1%	-3.4%	-5.8%
COc1ccccc1/C=C/C=c1\sc2nc(=O)c(Cc3ccccc3)nn2c1=O	-2.9%	-4.7%	-0.5	-14.8%	0.8%	17.5%
O=C(Cn1ncc2c([nH]c3ccccc32)c1=O)N1CCN(c2ccccn2)CC1	?	-22.2%	34.1	-28.2%	5.9%	-1.9%
O=[N+]([O-])c1ccc(NCCCNS(=O)(=O)c2ccccc2)c(Cl)c1	?	-5.4%	-9.4	16.4µM*	0.1%	5.1%
Cc1ccc(Cc2c(-c3ccc(F)cc3)nc3cc(C)ccn23)cc1	?	.	-10.6	16.4µM*	.	.
Cc1ccccc1-c1cc(N(C)Cc2ccco2)ncn1	?	.	.	-8.2%	.	.
S=c1[nH]nc(COc2ccccc2)n1-c1ccc(Cl)cc1	14.3%	28.7%	19.6	23.1µM*	2.4%	.
COc1ccc(-n2ccn(Cc3ccccc3C)c(=O)c2=O)cc1	1.0%	.	.	-0.4%	.	.
COc1ccc(C2NC(=O)c3sc4nc(C)c(C(C)=O)c(-c5ccc(Cl)cc5)c4c3N2)cc1 (centres undefined)	?	?	5.5	?	16.4µM*	?
CCN(CC)C(=O)c1[nH]cnc1C(=O)Nc1ccc(OC)cc1	-11.7%	1.84µM*	-22.3	-6.3%	-20.2%	?
